Inconclusive results are not listed. Where a call stands in place of a potency, no number is given. A number with no mark means an inactive call. Calls of active or inactive are those of the source. The call rests on the fitted dose curve; in most records, active means well fitted curve in the direction sought with a large enough effect; inconclusive means small, poorly fitted or top-dose-only effect, or another doubt; inactive means no such curve, though single readings can be large; an effect the other way counts as inactive or inconclusive.
Tested on: not listed separately
Experiment: qHTS to identify inhibitors of the type 1 interferon - major histocompatibility complex class I in skeletal muscle: primary screen against the NCATS Mechanism Interrogation Plate v5.0 (MIPE) Libary (AID 1347411); further: nearly all actives have a fitted effect of over 65% in size; further: potency means the concentration at half of the fitted maximal effect
Conditions: iHSKM cells + IFN-b, HiBiT-tagged MHC-I luminescence, 24 h; series mostly up to 45.8 µM
Method in brief: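 Luminescence from CRISPR HiBit-tagged endogenous HLA-B in human myoblasts reported MHC class I level after 24 h of IFN-beta (4 ng/ml) plus compound. Compounds ran as 11-point 1:3 series, top 46 uM final.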

Which Potency does the source give for C#Cc1cccc(Nc2ncnc3cc(OC)c(OCCCCCCC(=O)NO)cc23)c1 here?
The Potency was 1.65 µM (active).

Which activity change, negative = inhibition does the source give for Cn1c(CNc2ccc(C(=N)N)cc2)nc2cc(C(=O)N(CCC(=O)O)c3ccccn3)ccc21 here?
The activity change, negative = inhibition was 5.59% [at 0.314 µM].

With COc1ccc(OC)c(-c2nnc3ccc(-c4ccc(OC)c(O[C@@H]5CCOC5)c4)nn23)c1 as the compound, how does the Potency read?
Its Potency is “inactive”.

Which Potency does the source give for Cc1cn2cc(C(=O)N(C)CCO)cc(N[C@@H]3CCOc4cccc(C)c43)c2n1 here?
Its Potency is “inactive”.

For CCN1CCN(CC(=O)Nc2ccc(-c3cccc4c(=O)cc(N5CCOCC5)oc34)c3sc4ccccc4c23)CC1, which Potency is on record?
The Potency was “inactive”.

For O=C(NC1CCNCC1)c1[nH]ncc1NC(=O)c1c(Cl)cccc1Cl, which Potency is on record?
The Potency was 0.262 µM (active).

With CNC(=O)c1ccc(-c2cnc3ncc(Cc4ccc5ncccc5c4)n3n2)cc1F as the compound, how does the Potency read?
The Potency was “inactive”.

Which Potency does the source give for C[C@@H]1COC(Nc2ccc3ncnc(Nc4ccc(OCc5nccs5)c(Cl)c4)c3c2)=N1 here?
Its Potency is 16.5 µM (active).

For COc1ccc(CC2SC(=O)NC2=O)cc1C(=O)NCc1ccc(C(F)(F)F)cc1 (stereo not given), which Potency is on record?
The Potency was “inactive”.

For Cc1c(Cn2c(C)nc3c(C(=O)O)cc(N4CCOCC4)cc32)cccc1C(F)(F)F, which Potency is on record?
The Potency was “inactive”.

For COc1cc(C(=O)N2CCC(N3CCN(C)CC3)CC2)ccc1Nc1ncc2c(n1)N(C)c1ccccc1C(=O)N2C, which Potency is on record?
Its Potency is 23.4 µM (active).

With Cc1[nH]nc2ccc(-c3cncc(OC[C@@H](N)Cc4ccccc4)c3)cc12 as the compound, how does the Potency read?
The Potency was 1.86 µM (active).

With N#CCNC(=O)c1ccc(-c2ccnc(Nc3ccc(N4CCOCC4)cc3)n2)cc1 as the compound, how does the Potency read?
Its Potency is 11.7 µM (active).

With CC(C)c1cnn2c(NCc3ccccc3)cc(N[C@@H](CO)[C@H](O)CO)nc12 as the compound, how does the Potency read?
Its Potency is 0.186 µM (active).

Which Potency does the source give for OCCCNc1cc(-c2ccnc(Nc3cccc(Cl)c3)n2)ccn1 here?
Its Potency is 0.0415 µM (active).

Which Potency does the source give for CC1COC2(CCN(c3nc(=O)c4cc(C(F)(F)F)cc([N+](=O)[O-])c4s3)CC2)O1 (stereo not given) here?
Its Potency is “inactive”.

With CN(c1ncccc1CNc1nc(Nc2ccc3c(c2)CC(=O)N3)ncc1C(F)(F)F)S(C)(=O)=O as the compound, how does the Potency read?
The Potency was 4.66 µM (active).

For CC(C)CC(=O)Nc1n[nH]c2c1CN(C(=O)C1CCN(C)CC1)C2(C)C, which Potency is on record?
The Potency was 1.04 µM (active).

For O=C(c1ccc(Nc2nccc(-c3cc4ccccc4s3)n2)cc1)N1CCC(N2CCCC2)CC1, which Potency is on record?
The Potency was 5.23 µM (active).

With C1Cc2[nH]nc(-c3nn[nH]n3)c2C1 as the compound, how does the Potency read?
The Potency was “inactive”.

Which Potency does the source give for O=C(O)c1ccc2c(c1)nc(Nc1cccc(Cl)c1)c1ccncc12 here?
The Potency was 16.5 µM (active).

Which Potency does the source give for COCCOc1ccc2c(c1)ncn2-c1ccc2cccc(N3CCC(N)CC3)c2n1 here?
The Potency was 1.86 µM (active).

For O=C(O)[C@H](Cc1c[nH]c2ccccc12)N1C(=O)c2ccccc2C1=O, which Potency is on record?
Its Potency is “inactive”.

With CCc1c2c(nc3ccc(O)cc13)-c1cc3c(c(=O)n1C2)COC(=O)[C@]3(O)CC as the compound, how does the Potency read?
Its Potency is 1.17 µM (active).

With Nc1nc(NCCNc2ncc(-n3ccnc3)c(-c3ccc(Cl)cc3Cl)n2)ccc1[N+](=O)[O-] as the compound, how does the Potency read?
Its Potency is 14.7 µM (active).

With Nc1ncnc2c1c(-c1cnc3[nH]ccc3c1)nn2C1CCCC1 as the compound, how does the Potency read?
Its Potency is 0.829 µM (active).

For N#Cc1c(O)c2c(-c3ccc(-c4ccccc4O)cc3)csc2[nH]c1=O, which Potency is on record?
The Potency was “inactive”.

For CC[C@@H]1C(=O)N(C)c2cnc(Nc3ccc(C(=O)NC4CCN(C)CC4)cc3OC)nc2N1C1CCCC1, which Potency is on record?
Its Potency is 16.5 µM (active).

For CC(=O)OCCN1C(=O)c2c(C)nc3ccc(S(=O)(=O)N4CCOCC4)cc3c2C1=O, which Potency is on record?
The Potency was “inactive”.

For CCN1CCN(Cc2ccc(-c3cc4c(N[C@H](C)c5ccccc5)ncnc4[nH]3)cc2)CC1, which Potency is on record?
Its Potency is 18.6 µM (active).

For CN1CCN(c2cc(C(=O)Nc3ccc4c(c3)-c3c(c(C(N)=O)nn3-c3ccc(F)cc3)CC4)c(Cl)cn2)CC1, which Potency is on record?
The Potency was 18.6 µM (active).

With CC(C)c1nn(-c2c(Cl)cccc2Cl)c2nc(Cc3ccc(OCCO)cc3)[nH]c(=O)c12 as the compound, how does the Potency read?
The Potency was 0.0294 µM (active).

Which Potency does the source give for c1cc(-c2cnn3cc(-c4ccc(OCCN5CCCCC5)cc4)cnc23)ccn1 here?
The Potency was 10.4 µM (active).

For Cn1c2cc(S(C)=O)sc2c2cnn(Cc3cccc(N)c3)c(=O)c21 (stereo not given), which Potency is on record?
The Potency was “inactive”.

For COC(=O)c1ccc2c(C(=Nc3ccc(N(C)C(=O)CN4CCN(C)CC4)cc3)c3ccccc3)c(O)[nH]c2c1, which Potency is on record?
Its Potency is 16.5 µM (active).

Molecular target: Calcium and integrin-binding protein 1 (Homo sapiens) (UniProt Q99828)
Sequence (Q99828 whole entry, looked up): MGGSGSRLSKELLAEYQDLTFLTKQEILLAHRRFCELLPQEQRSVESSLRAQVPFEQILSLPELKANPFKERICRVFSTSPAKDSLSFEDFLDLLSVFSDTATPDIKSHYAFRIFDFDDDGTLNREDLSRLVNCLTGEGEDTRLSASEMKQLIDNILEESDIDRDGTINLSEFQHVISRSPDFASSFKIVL
Experiment: Primary qHTS for Identification of Calcium Integrin Binding Protein 1 (CIB1) Competitor (AID 1508620);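 further: GST tagged CIB1 binding a fluorescein labelled alphaIIb integrin peptide tracer; top concentration of the series differs between compounds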
Conditions: CIB1-GST / FITC-alphaIIb peptide fluorescence polarization; series mostly up to 57.7 µM
Method in brief: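 Fluorescence polarization competition: GST-tagged CIB1 (1 uM final) preincubated with compound 15 min at room temperature, then FITC-labelled alphaIIb peptide (100 nM final) added. After 15 min at room temperature, polarization read at Ex 480/Em 540.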

For C#Cc1cccc(Nc2ncnc3cc(OC)c(OCCCCCCC(=O)NO)cc23)c1, which outcome is on record?
The outcome was “inactive”.

Which outcome does the source give for Cn1c(CNc2ccc(C(=N)N)cc2)nc2cc(C(=O)N(CCC(=O)O)c3ccccn3)ccc21 here?
The outcome was “inactive”.

For COc1ccc(OC)c(-c2nnc3ccc(-c4ccc(OC)c(O[C@@H]5CCOC5)c4)nn23)c1, which outcome is on record?
Its outcome is “inactive”.

With Cc1cn2cc(C(=O)N(C)CCO)cc(N[C@@H]3CCOc4cccc(C)c43)c2n1 as the compound, how does the outcome read?
Its outcome is “inactive”.

With CCN1CCN(CC(=O)Nc2ccc(-c3cccc4c(=O)cc(N5CCOCC5)oc34)c3sc4ccccc4c23)CC1 as the compound, how does the outcome read?
Its outcome is “inactive”.

For O=C(NC1CCNCC1)c1[nH]ncc1NC(=O)c1c(Cl)cccc1Cl, which outcome is on record?
Its outcome is “inactive”.

Which outcome does the source give for CNC(=O)c1ccc(-c2cnc3ncc(Cc4ccc5ncccc5c4)n3n2)cc1F here?
The outcome was “inactive”.

For C[C@@H]1COC(Nc2ccc3ncnc(Nc4ccc(OCc5nccs5)c(Cl)c4)c3c2)=N1, which outcome is on record?
The outcome was “inactive”.

With COc1ccc(CC2SC(=O)NC2=O)cc1C(=O)NCc1ccc(C(F)(F)F)cc1 (stereo not given) as the compound, how does the outcome read?
Its outcome is “inactive”.

With Cc1c(Cn2c(C)nc3c(C(=O)O)cc(N4CCOCC4)cc32)cccc1C(F)(F)F as the compound, how does the outcome read?
The outcome was “inactive”.

With COc1cc(C(=O)N2CCC(N3CCN(C)CC3)CC2)ccc1Nc1ncc2c(n1)N(C)c1ccccc1C(=O)N2C as the compound, how does the outcome read?
The outcome was “inactive”.

Which outcome does the source give for Cc1[nH]nc2ccc(-c3cncc(OC[C@@H](N)Cc4ccccc4)c3)cc12 here?
The outcome was “inactive”.

Which outcome does the source give for N#CCNC(=O)c1ccc(-c2ccnc(Nc3ccc(N4CCOCC4)cc3)n2)cc1 here?
The outcome was “inactive”.

With CC(C)c1cnn2c(NCc3ccccc3)cc(N[C@@H](CO)[C@H](O)CO)nc12 as the compound, how does the outcome read?
The outcome was “inactive”.

Which outcome does the source give for OCCCNc1cc(-c2ccnc(Nc3cccc(Cl)c3)n2)ccn1 here?
Its outcome is “inactive”.

For CC1COC2(CCN(c3nc(=O)c4cc(C(F)(F)F)cc([N+](=O)[O-])c4s3)CC2)O1 (stereo not given), which outcome is on record?
The outcome was “inactive”.

Which outcome does the source give for CN(c1ncccc1CNc1nc(Nc2ccc3c(c2)CC(=O)N3)ncc1C(F)(F)F)S(C)(=O)=O here?
Its outcome is “inactive”.

For CC(C)CC(=O)Nc1n[nH]c2c1CN(C(=O)C1CCN(C)CC1)C2(C)C, which outcome is on record?
Its outcome is “inactive”.

With O=C(c1ccc(Nc2nccc(-c3cc4ccccc4s3)n2)cc1)N1CCC(N2CCCC2)CC1 as the compound, how does the outcome read?
The outcome was “inactive”.

With C1Cc2[nH]nc(-c3nn[nH]n3)c2C1 as the compound, how does the outcome read?
Its outcome is “inactive”.

For O=C(O)c1ccc2c(c1)nc(Nc1cccc(Cl)c1)c1ccncc12, which outcome is on record?
Its outcome is “inactive”.

Which outcome does the source give for COCCOc1ccc2c(c1)ncn2-c1ccc2cccc(N3CCC(N)CC3)c2n1 here?
Its outcome is “inactive”.

Which outcome does the source give for O=C(O)[C@H](Cc1c[nH]c2ccccc12)N1C(=O)c2ccccc2C1=O here?
Its outcome is “inactive”.

For CCc1c2c(nc3ccc(O)cc13)-c1cc3c(c(=O)n1C2)COC(=O)[C@]3(O)CC, which outcome is on record?
The outcome was “inactive”.

Which outcome does the source give for Nc1nc(NCCNc2ncc(-n3ccnc3)c(-c3ccc(Cl)cc3Cl)n2)ccc1[N+](=O)[O-] here?
Its outcome is “inactive”.

With Nc1ncnc2c1c(-c1cnc3[nH]ccc3c1)nn2C1CCCC1 as the compound, how does the outcome read?
The outcome was “inactive”.

With N#Cc1c(O)c2c(-c3ccc(-c4ccccc4O)cc3)csc2[nH]c1=O as the compound, how does the outcome read?
The outcome was “inactive”.

With CC[C@@H]1C(=O)N(C)c2cnc(Nc3ccc(C(=O)NC4CCN(C)CC4)cc3OC)nc2N1C1CCCC1 as the compound, how does the outcome read?
Its outcome is “inactive”.

With CC(=O)OCCN1C(=O)c2c(C)nc3ccc(S(=O)(=O)N4CCOCC4)cc3c2C1=O as the compound, how does the outcome read?
The outcome was “inactive”.

For CCN1CCN(Cc2ccc(-c3cc4c(N[C@H](C)c5ccccc5)ncnc4[nH]3)cc2)CC1, which outcome is on record?
The outcome was “inactive”.

For CN1CCN(c2cc(C(=O)Nc3ccc4c(c3)-c3c(c(C(N)=O)nn3-c3ccc(F)cc3)CC4)c(Cl)cn2)CC1, which outcome is on record?
The outcome was “inactive”.

Which outcome does the source give for CC(C)c1nn(-c2c(Cl)cccc2Cl)c2nc(Cc3ccc(OCCO)cc3)[nH]c(=O)c12 here?
Its outcome is “inactive”.

For c1cc(-c2cnn3cc(-c4ccc(OCCN5CCCCC5)cc4)cnc23)ccn1, which outcome is on record?
The outcome was “inactive”.

For Cn1c2cc(S(C)=O)sc2c2cnn(Cc3cccc(N)c3)c(=O)c21 (stereo not given), which outcome is on record?
Its outcome is “inactive”.

With COC(=O)c1ccc2c(C(=Nc3ccc(N(C)C(=O)CN4CCN(C)CC4)cc3)c3ccccc3)c(O)[nH]c2c1 as the compound, how does the outcome read?
Its outcome is “inactive”.

Source: PubChem BioAssay (NCATS)
